Holding throughout (experiment): NCI-60 one-dose screen, 48 h (100 = growth as untreated, 0 = no growth, -100 = all killed)
In one assay the test system is SK-MEL-2 melanoma. Particulars: 10 µM.
Another assay concerns EKVX NSCLC. Conditions: 10 µM.
A further assay has as its system SN12C renal. Particulars: 10 µM.
Another assay deals with UO-31 renal. Particulars: 10 µM.
For the next assay, the system named is TK-10 renal. Conditions: 10 µM unless noted.
For another assay, the system named is ACHN renal. Particulars: 10 µM.
In the next assay the test system is CAKI-1 renal. Particulars: 10 µM.
In the next assay the test system is A498 renal. Particulars: 10 µM.
In another assay the test system is HL-60(TB) leukemia. Conditions: 10 µM.
For the next assay, the system named is CCRF-CEM leukemia. Particulars: 10 µM.

“And” between values parts separate entries of the source, which are not always exact repeats. Identical values can stand only once. The panel holds about 83,000 compounds, 20% with a hit somewhere; the sample as a whole holds those more often.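 The test compound was applied at a single concentration to cells in 96-well plates for 48 hours, and percent growth was recorded.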 The source made the active and inactive calls. How the source made its calls: active means growth percent below 10; inactive means the rest.

As to `COC(=O)C1C(O)C(C)C(O)C(C)/C=C\C=C(C)C(=O)Nc2c(C)c(OC(C)=O)c3c(c2O)C(=O)C(C)=C2OCOC(=C23)C(C)=CC(C)(O)C(O)C(C)C1O` (stereo not given), the growth with SK-MEL-2 melanoma was 96.2% (inactive); in the assay on EKVX NSCLC, 110% (inactive); with SN12C renal, 94.9% (inactive); in the assay with UO-31 renal, 103% (inactive); with TK-10 renal it was 107% (inactive); in the assay with ACHN renal, 85.7% (inactive). In addition, the growth with CAKI-1 renal is 95.5% (inactive); in the assay with A498 renal, 102% (inactive); in the assay with HL-60(TB) leukemia, 72.3% (inactive); in the assay on CCRF-CEM leukemia, 96.1% (inactive).
Take `COc1ccccc1[As]=[As]c1ccccc1OC` (stereo not given): the growth in the assay on SK-MEL-2 melanoma was -86.9% (active); in the assay with EKVX NSCLC it was -67.7% (active); in the assay with SN12C renal, -83.3% (active); in the assay on UO-31 renal it was -93.1% (active); in the assay on TK-10 renal, -95.8% (active); with ACHN renal it was -96.9% (active). Moreover, the growth with CAKI-1 renal is -86.5% (active); with A498 renal, -96.3% (active); in the assay with HL-60(TB) leukemia it was -37.1% (active); in the assay on CCRF-CEM leukemia, 2.34% (active).
Regarding `O=C1CCC(=O)N1SC(Cl)(Cl)Cl`, the growth in the assay on SK-MEL-2 melanoma was 97% (inactive); in the assay on EKVX NSCLC, 117% (inactive); in the assay on SN12C renal it was 102% (inactive); with UO-31 renal, 99.1% (inactive); in the assay on TK-10 renal, 99.2% (inactive); in the assay with ACHN renal, 110% (inactive). Besides, the growth with CAKI-1 renal is 109% (inactive); in the assay on A498 renal it was 127% (inactive); in the assay with HL-60(TB) leukemia it was 100% (inactive); in the assay on CCRF-CEM leukemia, 94.5% (inactive).
In the case of `COc1cc2c(cc1OC)C13CCN4CC5=CCOC6CC(=O)N2C1C6C5CC43` (stereo not given), the growth in the assay on SK-MEL-2 melanoma was 116% (inactive) and 77.5% (inactive); in the assay on EKVX NSCLC, 105% (inactive) and 114% (inactive); in the assay on SN12C renal, 97.3% (inactive) and 91.3% (inactive); with UO-31 renal it was 87.9% (inactive) and 92.8% (inactive); with TK-10 renal, 112% (inactive) and 138% (inactive); with ACHN renal, 99.6% (inactive) and 107% (inactive). In addition, the growth is 103% (inactive) and 104% (inactive) in the assay with CAKI-1 renal; 108% (inactive) and 87.2% (inactive) in the assay with A498 renal; 127% (inactive) and 80.1% (inactive) in the assay with HL-60(TB) leukemia; 100% (inactive) and 76.3% (inactive) in the assay on CCRF-CEM leukemia.
Take `C/C(=C\c1ccc(Cl)c(Cl)c1)[N+](=O)[O-]`: the growth in the assay on SK-MEL-2 melanoma is 18.1% (inactive) and 95.5% (inactive); in the assay on EKVX NSCLC, 94.6% (inactive); in the assay on SN12C renal it was -43.4% (active) and 101% (inactive); in the assay with UO-31 renal, -84.4% (active) and 97.6% (inactive); in the assay on TK-10 renal, 4.82% (active) and 91.4% (inactive); in the assay with ACHN renal it was -70.7% (active) and 105% (inactive). Moreover, the growth is 121% (inactive) in the assay on CAKI-1 renal; 103% (inactive) and 79.2% (inactive) in the assay on A498 renal; -26.5% (active) and 83.5% (inactive) in the assay on HL-60(TB) leukemia; 8.59% (active) and 85.4% (inactive) with CCRF-CEM leukemia.
Take `C=NCC#N`: the growth was 96.9% (inactive) and 82.2% (inactive) in the assay with SK-MEL-2 melanoma; 115% (inactive) in the assay on EKVX NSCLC; 99.9% (inactive) and 99.6% (inactive) in the assay on SN12C renal; 87.1% (inactive) and 91.8% (inactive) in the assay on UO-31 renal; 100% (inactive) and 90% (inactive) in the assay on TK-10 renal; 96.7% (inactive) and 105% (inactive) with ACHN renal. The growth in the assay on CAKI-1 renal is 98.1% (inactive) and 115% (inactive); in the assay on A498 renal, 110% (inactive); in the assay on HL-60(TB) leukemia it was 99.1% (inactive) and 112% (inactive); with CCRF-CEM leukemia it was 118% (inactive).
Take `CC/C(=C/c1ccc(OC)cc1OC)[N+](=O)[O-]`: the growth with SK-MEL-2 melanoma was 34.4% (inactive); in the assay on EKVX NSCLC it was 79.9% (inactive); with SN12C renal it was 15.9% (inactive); with UO-31 renal, 28.1% (inactive); with TK-10 renal, 11.1% (inactive); in the assay with ACHN renal, -43.1% (active). For the same compound, the growth in the assay with CAKI-1 renal was 49.2% (inactive); in the assay on A498 renal it was 76.8% (inactive); with HL-60(TB) leukemia it was 15.7% (inactive).
As to `NC(Cc1ccccc1)c1ccccc1` (stereo not given), the growth is 99.8% (inactive) and 101% (inactive) with SK-MEL-2 melanoma; 103% (inactive) and 112% (inactive) in the assay with EKVX NSCLC; 102% (inactive) and 101% (inactive) in the assay on SN12C renal; 93.6% (inactive) and 69.8% (inactive) with UO-31 renal; 101% (inactive) and 103% (inactive) in the assay on TK-10 renal; 105% (inactive) and 101% (inactive) in the assay on ACHN renal. The growth in the assay with CAKI-1 renal was 96.5% (inactive) and 102% (inactive); in the assay on A498 renal, 99.9% (inactive); with HL-60(TB) leukemia, 102% (inactive) and 107% (inactive); with CCRF-CEM leukemia, 110% (inactive) and 90% (inactive).
`COc1cc(/C=C/[N+](=O)[O-])cc(OC)c1OC`: the growth in the assay on SK-MEL-2 melanoma is 63.6% (inactive); with EKVX NSCLC, 73.6% (inactive); with SN12C renal it was 30.7% (inactive); in the assay with UO-31 renal, -85.3% (active); with TK-10 renal, -11% (active); in the assay with ACHN renal it was -42.2% (active). The values for the growth in the assay on CAKI-1 renal, with A498 renal and in the assay with HL-60(TB) leukemia were -78.2% (active), 47.1% (inactive) and -16.6% (active), respectively.
Turning to `CN(CCCl)c1ccc(/C=C/C2=[N+](C)c3ccccc3C2(C)C)cc1`, the growth was 46% (inactive) in the assay on SK-MEL-2 melanoma; 54.6% (inactive) in the assay on EKVX NSCLC; 1.3% (active) in the assay with SN12C renal; 87.3% (inactive) with UO-31 renal; 54.7% (inactive) with TK-10 renal; 85.2% (inactive) in the assay on ACHN renal. Besides, the growth with CAKI-1 renal is 102% (inactive); in the assay on A498 renal, 66.3% (inactive); in the assay on HL-60(TB) leukemia, -29.5% (active).
With `O=[N+]([O-])c1ccc(N2CCOCC2)c2c1no[n+]2[O-]`, the growth was -4.77% (active) with SK-MEL-2 melanoma; 46.5% (inactive) in the assay with EKVX NSCLC; 16.8% (inactive) with SN12C renal; 8.16% (active) in the assay on UO-31 renal; -0.265% (active) with TK-10 renal; 13.6% (inactive) in the assay on ACHN renal. Besides, the growth is 26.1% (inactive) in the assay on CAKI-1 renal, -14.1% (active) in the assay with A498 renal and -16.7% (active) with HL-60(TB) leukemia.
On to `CS(=N)(=O)CCC(N)C(=O)O` (stereo not given), for which the growth in the assay on SK-MEL-2 melanoma was 107% (inactive); in the assay with EKVX NSCLC, 109% (inactive); in the assay with SN12C renal, 102% (inactive); in the assay on UO-31 renal, 95.1% (inactive); in the assay on TK-10 renal, 94.1% (inactive); in the assay on ACHN renal, 103% (inactive). Moreover, the growth in the assay on CAKI-1 renal is 83.2% (inactive); with A498 renal it was 129% (inactive); with HL-60(TB) leukemia, 127% (inactive).
